Source: ChEMBL document CHEMBL1157539, “Thousands of chemical starting points for antimalarial lead identification” (Nature, 2010)

tested on: Plasmodium falciparum; assay: GSK_TCMDC: Inhibition of Plasmodium falciparum Dd2 in whole red blood cells, using parasite LDH activity as an index of growth. Test compounds present at 2uM; type: functional

SMILES | Inhibition [%]
Cc1[nH]c(C)c(C(F)(F)F)c(=O)c1-c1ccc(Oc2ccc(OC(F)(F)F)cc2)cc1 | 96
COc1ccc(NC(=O)/C=C/c2ccccc2Cl)cc1OCCN1CCC(N2CCN(C)CC2)CC1 | 49
O=C(Nc1cccc(Oc2ccccc2)c1)N[C@H]1CCN(Cc2ccc(OCCCN3CCCCC3)cc2)C1 | 70
COCCCNC(=O)C1CCN(C(c2ccc(Cl)cc2)c2ccc(Cl)cc2)CC1 | 63
CC(=O)c1ccc2c(c1)C(NC(=O)c1cccc(Cl)c1Cl)C(CO)C(C)(C)O2 (centres undefined) | 44
O=C(O)C(F)(F)F.O=[N+]([O-])c1cccc(CNC2CCN(Cc3ccc(-c4ccccc4)cc3)CC2)c1 | 96
COc1ccc2c(NN=Cc3ccc(F)cc3)ccnc2c1 | 99
CN1CCN(c2cc3c(cc2Br)CCN3C(=O)Nc2ccc(-c3cnc4ccccc4c3)cc2)CC1 | 79
N#Cc1ccc(N2CCN(C(=O)c3cccc(-c4noc(C(F)(F)F)n4)c3)CC2)nc1 | 58
Cl.Cn1c(=O)n(C)c2cc(CNCCNc3ccnc4cc(Cl)ccc34)ccc21 | 96
CCCCNc1nc(NCCCC)c2c(C)c(Cc3ccccc3)c(NCCCC)nc2n1.Cl | 84
COCCNCc1ncsc1-c1ccc2c(Nc3cc(O)c(Cl)cc3F)ccnc2c1 | 92
CC(Cc1ccc(C(=O)N2CCN(C(=O)c3ccc(CC(C)NCCc4cccc(Cl)c4)cc3)CC2)cc1)NCCc1cccc(Cl)c1 (centres undefined) | 85
COc1ccc2nc(-c3ccc(C(=O)NCCCN4CCN(c5cc(Cl)ccc5OC)CC4)cc3)[nH]c2c1 | 53
CN1CCN(Cc2ccc(-c3cccc(-c4nc5ccccc5[nH]4)c3)cc2)CC1.O=C(O)C(F)(F)F | 6
O=C(Nc1ccc2c(c1)CCC2)c1cccc(CN2CCCN(Cc3cccc(O)c3)CC2)c1.O=C(O)C(F)(F)F | 20
N#Cc1ccccc1S(=O)(=O)N1CCCC(CNC(=O)[C@H](CC2CCCCC2)NC(=O)c2cc3ccccc3s2)C1 (some centres undefined) | 92
Cc1ccccc1OCC(=O)Nc1ccc(-c2nc3cc4ccccc4cc3[nH]2)cc1 | 51
Cc1cccc(CNc2nc(C)cc(N[C@@H](Cc3ccccc3)C(=O)NCCOc3ccccc3)n2)c1.O=C(O)C(F)(F)F | 54
Cc1ccc2oc3cc(-c4nnn[nH]4)ccc3c(=O)c2c1 | 96

SMILES | Inhibition [%]
O=c1ccccn1CCCC1CCCCN1 (centres undefined) | 0
CC1(C)C2C=C(CN3CCC(NC(=O)Nc4ccc(Cl)c(Cl)c4)CC3)C1CC2 (centres undefined) | 33
CCNc1cc(C(=O)N[C@@H](Cc2ccccc2)[C@H](O)CNC(C)CCCC(C)C)cc(N2CCCS2(=O)=O)c1.O=CO (some centres undefined) | 98
CC(=O)Nc1ccc(C(=O)NC2CCN(c3ccnc4cc(Cl)ccc34)CC2)cc1.O=C(O)C(F)(F)F | 99
C=CCn1c(SCC(=O)Nc2cc(Cl)ccc2Cl)nc2sc(C)cc2c1=O | 96
O=c1cc(NCCCNCc2cc(Cl)cc(Cl)c2OCc2ccccc2)[nH]c2ccccc12 | 50
COc1cc2nc(C)nc(Nc3ccc(Cc4ccccc4)cc3)c2cc1OC.Cl | 99
Cl.NC(=O)c1cccc(Nc2nccc(Nc3ccc(Oc4ccc5ccccc5c4)cc3)n2)c1 | 31
CCCCCCN1CCN(Cc2cccc(NC(=O)c3cc4ccccc4s3)c2)CC1.O=C(O)C(F)(F)F | 68
Cc1ccc2c(=NN=Cc3ccc(N(C)C)cc3)cc(C)[nH]c2c1 | 46
O=C(O)c1cc(C(F)(F)F)co1 | 19
O=C(NC1CCN(CCC[C@]2(c3ccc(Cl)c(Cl)c3)CCCN(C(=O)c3ccccc3)C2)CC1)c1ccc(F)cc1 | 68
C=Cc1sc(CNCCCNc2cc(=O)c3ccccc3[nH]2)c(C)c1Br | 35
COc1cc(NC(=O)c2cc([N+](=O)[O-])ccc2NC(=O)CNC2CCCCC2C)cc(OC)c1 (centres undefined) | 78
Cn1c(Cc2ccccc2)nnc1Sc1ccc(C#N)c([N+](=O)[O-])c1 | 29
CC(C)c1ccc2oc(-c3ccc(NC(=O)c4ccc([N+](=O)[O-])o4)cc3)nc2c1 | 95
Cc1cnc(N)c(/C=C/c2cncc(C(=O)NCCc3ccc(Cl)cc3Cl)c2)c1.Cl | 100
O=C(Cc1cccc(Cl)c1)Nc1cccc(-c2c[nH]c3nc(Nc4ccccc4)ncc23)c1.O=C(O)C(F)(F)F | 70
Cc1cc(NC(=O)c2ccco2)ccc1OC1CCN(Cc2ccc(C#N)cc2)CC1.O=C(O)C(F)(F)F | 89
